Measured values as given in PubChem BioAssay.
Records with an inconclusive call do not appear. The source made the active and inactive calls.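 How the source made its calls, unless noted: active means viability at or under a set limit in both replicates, limit being median viability minus 3 SD (cut at about 48% in these data, passing the limit was not always enough); inconclusive means at or under the limit in just one replicate; inactive means at or above the limit in both replicates.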

Experiments:
[1] = HUVEC growth inhibition – cell-based, human, primary screen (AID 575;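 active means viability at or below 30% in both replicate assays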;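 further: 100% = median of untreated cell wells with 0.1% DMSO on each plate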); settings: HUVEC proliferation, CellTiter-Glo luminescence, 72 h; at 10 µM; stronger effect = lower value
[2] = growth inhibitors of H69AR lung tumor, primary screen, human, duplicate replicates (AID 580); settings: H69AR lung tumor cells viability, ATP luminescence, 72 h; at 10 µM; stronger effect = lower value;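 further: 100% = mean luminescence of untreated wells and 0% = no signal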
[3] = reversal of MRP1-mediated doxorubicin resistance, pilot screen, H69AR cells, doxorubicin co-treatment (AID 601;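 active means viability loss from added drug above about 55%, and viability with drug at most 40%, in both replicates, limit read from the data, passing the limit was not always enough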); settings: CellTiter-Glo, 72 h, at 10 µM; for differential viability (reversal): stronger effect = higher value
[4] = 384-well plate pilot, post-Golgi transport modulator project, inhibition of yeast transport mutant growth (AID 636; in the data active means inhibition above about 31%); settings: absorbance 615 nm, about 18 h, stronger effect = higher value
[5] = growth suppression of yeast trafficking mutant, preliminary HTS, modulators of trafficking downstream of Golgi apparatus project, 1536-format plate, OD 615 nm (AID 637; in the data active means inhibition above about 30%); settings: yeast transport mutant growth, absorbance 615 nm, 18 h; stronger effect = higher value
[6] = OD615 S. cerevisiae growth inhibition, permissive medium, pilot counter-assay, permissive growth control for S. cerevisiae lifespan shortening project (AID 705;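 active means growth inhibition above 25% in both replicates, a cutoff set 3 SD above the mean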); settings: OD615, 24 h, at 10 µM, stronger effect = higher value
[7] = Restrictive medium S. cerevisiae growth inhibition, OD615, pilot screen of yeast lifespan reduction project, restrictive growth control (AID 706;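 active means growth inhibition above a set limit, 3 SD over mean compound inhibition, in both replicates, cut at about 43% in these data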;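 further: modified DeaD lifespan yeast strain shifted to restrictive glucose medium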); settings: OD615, 48 h, at 10 µM, stronger effect = higher value
[8] = viability gain of MRP-1-high H69AR cells under doxorubicin, pilot screen, MRP-1 activator project, CellTiter-Glo, duplicate (AID 807;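 active means viability increase at or above a cutoff of the median across tested compounds plus 3 SD, cut at about 8.5% in these data, passing the limit was not always enough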;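 further: compound pretreatment 18-22 h then 72 h combined with doxorubicin; 0% = doxorubicin alone and 100% = vehicle without doxorubicin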); settings: H69AR viability with doxorubicin, CellTiter-Glo luminescence; at 10 µM; stronger effect = higher value
[9] = growth suppression of beta-catenin knockout HCT116, pilot screen, human colon tumor cells (AID 823;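 active means cell viability at or below a set limit in both duplicate runs, the limit being the all-compound median minus 4 SD, cut at about 23% in these data, passing the limit was not always enough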;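 further: 0% = wells killed by 20 µM Hyamine and 100% = untreated DMSO cell wells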); settings: CellTiter-Glo, 60 h, at 10 µM, stronger effect = lower value
[10] = growth suppression of PTEN-deleted HCT116, pilot screen, cell-based, HCT116 clonal line, CellTiter-Glo (AID 824;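 active means viability at or below 27.92% in each of two runs, the all-compound median minus 4 SD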;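 further: 0% = 20 µM Hyamine control and 100% = vehicle cell control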); settings: 60 h, at 10 µM, stronger effect = lower value
[11] = inhibitors of the yeast RAM network, pilot screen, dse1pr::URA3 reporter, 5-FOA selection (AID 869;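 active means inhibition over a set limit, the all-compound mean plus 3 SD, in both replicate runs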;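 further: 0% = DMSO wells with no growth and 100% = 10 µM 1-NA-PP1 with full growth; RAM network block rescues cells from 5-FOA so hits raise OD615 growth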); settings: S. cerevisiae dse1pr::URA3 5-FOA growth, OD615, 2 d; at 10 µM; stronger effect = higher value; strain carries analog-sensitive mutant Cbk1 kinase
[12] = RAM signaling pathway blockade in yeast – S. cerevisiae, Pdr1DBD-CYC8 efflux-inhibited sensitized strain, primary screen (AID 1298;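 active means RAM network inhibition above 8.4% in each of two replicates, 3 SD over the compound average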;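 further: 0% = DMSO untreated cells without growth and 100% = 10 µM 1-NA-PP1 full growth; higher means more yeast growth rescued from 5-FOA killing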); settings: S. cerevisiae cbk1-as DSE1-URA3 strain, 5-FOA growth OD615, 2 d; at 50 µM; stronger effect = higher value
[13] = H69AR cells + 2 uM doxorubicin, measured here: viability with 2 uM doxorubicin, stronger effect = lower value
[14] = H69AR cells, compound alone cytotoxicity

## N#C/C(C(=O)c1ccccc1)=C1/CCCN1
[1]
  viability: 95.8% (inactive)
[2]
  viability: 97.2% (inactive)
[3]; H69AR cells + 2 uM doxorubicin
  differential viability (reversal): 5.69% (inactive)
[3]; [13]
  viability: 91.5%
[3]; [14]
  viability: 97.2%
[4]
  inhibition: -1.04% (inactive)
[5]
  inhibition: 5.08% (inactive)
[6]
  growth inhibition: -10.5% (inactive)
[7]
  growth inhibition: -8.62% (inactive)
[8]
  viability increase: 2.34% (inactive)
[9]
  viability: 108% (inactive)
[10]
  viability: 105% (inactive)
[11]
  inhibition: 1.44% (inactive)
[12]
  RAM network inhibition: 1.34% (inactive)

## COC(=O)c1nc2n(n1)C(c1ccc(OC)c(OC)c1)C(C(=O)OC1CCCCC1)=C(C)N2 (configuration not stated)
[1]
  viability: 88.9% (inactive)
[2]
  viability: 83.3% (inactive)
[3]; H69AR cells + 2 uM doxorubicin
  differential viability (reversal): -14.8% (inactive)
[3]; [13]
  viability: 98%
[3]; [14]
  viability: 83.3%
[4]
  inhibition: -6.49% (inactive)
[5]
  inhibition: -4% (inactive)
[6]
  growth inhibition: -0.32% (inactive)
[7]
  growth inhibition: -3.14% (inactive)
[8]
  viability increase: -5.23% (inactive)
[9]
  viability: 97.5% (inactive)
[11]
  inhibition: 2.87% (inactive)
[12]
  RAM network inhibition: 6.75% (inactive)

## O=S(=O)(NCC(O)COCc1ccco1)c1cccs1 (configuration not stated)
[1]
  viability: 114% (inactive)
[2]
  viability: 83.7% (inactive)
[3]; H69AR cells + 2 uM doxorubicin
  differential viability (reversal): -0.665% (inactive)
[3]; [13]
  viability: 84.3%
[3]; [14]
  viability: 83.7%
[4]
  inhibition: -6.62% (inactive)
[5]
  inhibition: -5.56% (inactive)
[6]
  growth inhibition: -10.3% (inactive)
[7]
  growth inhibition: 2.05% (inactive)
[8]
  viability increase: -3.34% (inactive)
[9]
  viability: 92.8% (inactive)
[11]
  inhibition: 1.09% (inactive)
[12]
  RAM network inhibition: 6.29% (inactive)

## O=C(c1ccc(NS(=O)(=O)c2cccs2)cc1)N1CCCCC1
[1]
  viability: 72.9% (inactive)
[2]
  viability: 89.9% (inactive)
[3]; H69AR cells + 2 uM doxorubicin
  differential viability (reversal): -7.68% (inactive)
[3]; [13]
  viability: 97.5%
[3]; [14]
  viability: 89.9%
[4]
  inhibition: -2.63% (inactive)
[5]
  inhibition: -9.05% (inactive)
[6]
  growth inhibition: 1.61% (inactive)
[7]
  growth inhibition: -2.64% (inactive)
[8]
  viability increase: -1.41% (inactive)
[9]
  viability: 93.8% (inactive)
[10]
  viability: 96.8% (inactive)
[11]
  inhibition: 0.805% (inactive)
[12]
  RAM network inhibition: 1.56% (inactive)

## COc1ccc(-c2nn(-c3ccccc3)cc2/C=N/n2cnnc2)cc1OC
[1]
  viability: 79.3% (inactive)
[2]
  viability: 79.8% (inactive)
[3]; H69AR cells + 2 uM doxorubicin
  differential viability (reversal): -11.2% (inactive)
[3]; [13]
  viability: 91%
[3]; [14]
  viability: 79.8%
[4]
  inhibition: -6.84% (inactive)
[5]
  inhibition: -0.63% (inactive)
[6]
  growth inhibition: 2.04% (inactive)
[7]
  growth inhibition: 17.4% (inactive)
[8]
  viability increase: -4.33% (inactive)
[9]
  viability: 88% (inactive)
[10]
  viability: 84% (inactive)
[11]
  inhibition: -0.92% (inactive)
[12]
  RAM network inhibition: -1.68% (inactive)

## Cn1ccnc1C(O)c1ccco1 (configuration not stated)
[1]
  viability: 101% (inactive)
[2]
  viability: 103% (inactive)
[3]; H69AR cells + 2 uM doxorubicin
  differential viability (reversal): 13.1% (inactive)
[3]; [13]
  viability: 89.5%
[3]; [14]
  viability: 103%
[4]
  inhibition: -5.39% (inactive)
[5]
  inhibition: 1.43% (inactive)
[6]
  growth inhibition: -5.51% (inactive)
[7]
  growth inhibition: -3.72% (inactive)
[8]
  viability increase: -0.09% (inactive)
[9]
  viability: 102% (inactive)
[10]
  viability: 103% (inactive)
[11]
  inhibition: 0.74% (inactive)
[12]
  RAM network inhibition: 3.14% (inactive)

## CC(=O)Nc1nc(-c2ccccc2)nc(C)c1C(C)=O
[1]
  viability: 103% (inactive)
[2]
  viability: 94.4% (inactive)
[3]; H69AR cells + 2 uM doxorubicin
  differential viability (reversal): 7.1% (inactive)
[3]; [13]
  viability: 87.3%
[3]; [14]
  viability: 94.4%
[4]
  inhibition: 0.13% (inactive)
[5]
  inhibition: -2.22% (inactive)
[6]
  growth inhibition: -9.85% (inactive)
[7]
  growth inhibition: -7.77% (inactive)
[8]
  viability increase: -0.66% (inactive)
[9]
  viability: 93.4% (inactive)
[10]
  viability: 99.5% (inactive)
[11]
  inhibition: 0.585% (inactive)
[12]
  RAM network inhibition: 5.92% (inactive)

## Cc1cc2ncn(C(=O)N3CCOCC3)c2cc1C
[1]
  viability: 95.4% (inactive)
[2]
  viability: 92.2% (inactive)
[3]; H69AR cells + 2 uM doxorubicin
  differential viability (reversal): 7.56% (inactive)
[3]; [13]
  viability: 84.6%
[3]; [14]
  viability: 92.2%
[4]
  inhibition: -2.47% (inactive)
[5]
  inhibition: -6.03% (inactive)
[6]
  growth inhibition: 0.665% (inactive)
[7]
  growth inhibition: -2.19% (inactive)
[8]
  viability increase: -1.25% (inactive)
[9]
  viability: 97.3% (inactive)
[10]
  viability: 97.3% (inactive)
[11]
  inhibition: 1.22% (inactive)
[12]
  RAM network inhibition: 4.08% (inactive)

## Cc1ccc(S(=O)(=O)c2nc(-c3ccco3)oc2SCC(=O)NCC2CCCO2)cc1 (configuration not stated)
[1]
  viability: 101% (inactive)
[2]
  viability: 92.8% (inactive)
[3]; H69AR cells + 2 uM doxorubicin
  differential viability (reversal): 6.32% (inactive)
[3]; [13]
  viability: 86.4%
[3]; [14]
  viability: 92.8%
[4]
  inhibition: -0.13% (inactive)
[5]
  inhibition: -3.02% (inactive)
[6]
  growth inhibition: 0.025% (inactive)
[7]
  growth inhibition: 0.35% (inactive)
[8]
  viability increase: -2.88% (inactive)
[9]
  viability: 101% (inactive)
[10]
  viability: 104% (inactive)
[11]
  inhibition: 1.47% (inactive)
[12]
  RAM network inhibition: 2.72% (inactive)

## COC(=O)c1cccc(NC(=O)C2COc3ccccc3O2)c1C (configuration not stated)
[1]
  viability: 116% (inactive)
[2]
  viability: 100% (inactive)
[3]; H69AR cells + 2 uM doxorubicin
  differential viability (reversal): 8.78% (inactive)
[3]; [13]
  viability: 91.4%
[3]; [14]
  viability: 100%
[4]
  inhibition: -1.71% (inactive)
[5]
  inhibition: -6.98% (inactive)
[6]
  growth inhibition: -14.9% (inactive)
[7]
  growth inhibition: -21.5% (inactive)
[8]
  viability increase: 0.68% (inactive)
[9]
  viability: 106% (inactive)
[10]
  viability: 99% (inactive)
[11]
  inhibition: -0.07% (inactive)
[12]
  RAM network inhibition: 3.78% (inactive)

## O=C(COC(=O)C1(c2ccccc2F)CCCC1)NC1CCS(=O)(=O)C1 (configuration not stated)
[1]
  viability: 118% (inactive)
[2]
  viability: 97.2% (inactive)
[3]; H69AR cells + 2 uM doxorubicin
  differential viability (reversal): 3.27% (inactive)
[3]; [13]
  viability: 93.9%
[3]; [14]
  viability: 97.2%
[4]
  inhibition: -1.69% (inactive)
[5]
  inhibition: -2.06% (inactive)
[6]
  growth inhibition: 5.97% (inactive)
[7]
  growth inhibition: 2.54% (inactive)
[8]
  viability increase: -0.5% (inactive)
[9]
  viability: 99.4% (inactive)
[10]
  viability: 95.3% (inactive)
[11]
  inhibition: 0.035% (inactive)
[12]
  RAM network inhibition: 3.94% (inactive)
